Assay results reported in PubChem BioAssay AID652189 (Johns Hopkins Ion Channel Center, 2013).
The whole screen tested about 2,300 compounds, of which about 900 (39%) were called active.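 How the source made its calls: active means mean duplicate percent inhibition, scaled so buffer wells are 0 and the reference blocker 100, over three buffer SD above buffer mean; inactive means the rest.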 Only a sample is shown.

Target: Anoctamin-1 (Mus musculus) (UniProt Q8BHY3)
Assay: blockers of mouse ANO1 channel, retest – cell-based, re-confirmation, confirmation (AID 652189)
Details: HEK293 TMEM16A/YFP-H148Q, iodide quench fluorescence, at 10 µM, ionomycin added to raise cell calcium; active compounds read high

Sequence of Anoctamin-1 (Mus musculus) (Q8BHY3 whole entry, looked up): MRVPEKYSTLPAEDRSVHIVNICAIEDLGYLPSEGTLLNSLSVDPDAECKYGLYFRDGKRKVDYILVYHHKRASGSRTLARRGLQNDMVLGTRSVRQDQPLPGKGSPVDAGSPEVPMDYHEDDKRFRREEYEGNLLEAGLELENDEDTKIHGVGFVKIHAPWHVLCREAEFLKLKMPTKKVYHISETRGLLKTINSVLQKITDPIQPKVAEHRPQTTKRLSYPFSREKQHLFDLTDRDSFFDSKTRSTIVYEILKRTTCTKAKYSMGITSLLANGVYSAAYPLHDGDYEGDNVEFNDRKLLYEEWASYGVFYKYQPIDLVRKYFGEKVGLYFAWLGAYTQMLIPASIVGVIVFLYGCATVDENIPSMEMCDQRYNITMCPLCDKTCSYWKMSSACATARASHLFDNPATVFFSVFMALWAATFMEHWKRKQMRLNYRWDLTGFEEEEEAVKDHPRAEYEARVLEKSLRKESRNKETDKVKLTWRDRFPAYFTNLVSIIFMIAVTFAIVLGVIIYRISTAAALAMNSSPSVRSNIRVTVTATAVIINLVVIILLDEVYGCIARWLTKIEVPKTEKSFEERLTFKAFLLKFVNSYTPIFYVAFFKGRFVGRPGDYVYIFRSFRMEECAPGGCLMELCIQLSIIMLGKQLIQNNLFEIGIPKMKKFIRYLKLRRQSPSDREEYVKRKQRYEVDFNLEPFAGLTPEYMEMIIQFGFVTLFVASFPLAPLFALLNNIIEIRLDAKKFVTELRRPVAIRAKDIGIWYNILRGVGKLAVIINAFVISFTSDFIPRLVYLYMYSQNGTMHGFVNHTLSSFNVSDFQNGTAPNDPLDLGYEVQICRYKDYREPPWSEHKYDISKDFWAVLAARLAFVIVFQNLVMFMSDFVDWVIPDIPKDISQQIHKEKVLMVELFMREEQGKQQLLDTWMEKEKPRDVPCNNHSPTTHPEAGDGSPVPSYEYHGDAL

inhibition, active:
COc1ccc(C(=O)NC2CCCc3c2cnn3-c2cccc(C)c2C)c(OC)n1 (configuration not stated) 65.5%
S=C(NCc1ccc(Cl)cc1)NC12CC3CC(CC(C3)C1)C2 46%
CC(=O)c1c(C)[nH]c(C(=O)COC(=O)c2cccc(S(=O)(=O)N(C)c3ccccc3)c2)c1C 33.5%
COc1ccc2[nH]cc(/C=C(/C#N)S(=O)(=O)c3ccccc3)c2c1 28%
C=CCSc1nsc(NC(=O)Nc2cccc(C(C)=O)c2)n1 53%
CCN(CC)S(=O)(=O)c1ccc(N(C)Cc2ccc(C(F)(F)F)cc2)nc1 22%
CCCOc1ccc(Cc2c(Cl)nc(SC)nc2NC)cc1 44.5%
COc1ccc(S(=O)(=O)NCCCCOc2ccc(Cl)cc2)cc1 23.5%
C=CCn1c(SCC(=O)Nc2nc3ccccc3s2)nnc1-c1ccccc1O 30.5%
O=C(Nc1ccccc1)c1ccccc1NC(=O)C(F)(F)F 26.5%
O=C(CNCCC1=CCCCC1)Nc1ccccc1N1CCCCCC1 19.5%
Cc1cc(C=O)c(C)n1-c1ccc(NC2CCCCC2)c([N+](=O)[O-])c1 23.5%
COc1cccc(CNS(=O)(=O)c2ccc3c(c2)CC(C)N3C(=O)C2CCC2)c1 (configuration not stated) 19.5%
Cc1[nH]n(-c2cccc(Cl)c2)c(=O)c1-c1ccc(Cl)cc1 24%
CN(c1cccc(NC(=O)c2ccc(CN3CCc4ccccc4C3)cc2)c1)S(C)(=O)=O 20.5%
CCc1cc2c(N3CCN(c4nnc(CC)s4)CC3)ncnc2s1 40%
CSc1nsc(NC(=O)Nc2ccccc2)n1 45%
COC(=O)c1ccc(COC(=O)c2c(C)nn(Cc3ccccc3Cl)c2Cl)o1 16%
Cc1nc(C)c(-c2csc(NCCc3ccccc3)n2)s1 36%
Cc1ccc(NC(=O)C(C)c2cccc(C(=O)c3ccccc3)c2)cc1 (configuration not stated) 30.5%
Cc1ccc2c(c1)N(S(=O)(=O)c1cc(-c3cc(C)no3)ccc1C)CCO2 42.5%
Cc1nc2c(C(=O)NCc3ccc4c(c3)OCO4)c[nH]n2c(=O)c1Cc1ccccc1F 18%
Cc1ccc(-n2ncc3c(N4CCN(c5ccc(F)cc5)CC4)ncnc32)c(C)c1 28.5%
COc1ccc(NC(=O)C2=CC(c3ccc(OC)c(OC)c3)=NS(=O)(=O)N2C)cc1 27%
CCCc1cc(=S)n2c([nH]c3ccccc32)c1C#N 35.5%
Cc1ccc(NC(=O)CN(C)CC(=O)Nc2cccc(F)c2)cc1[N+](=O)[O-] 24.5%
COc1cc(CC(=O)Nc2nc(-c3ccc(F)c(F)c3)cs2)cc(OC)c1OC 25.5%
Cc1nc2ccccc2cc1OCc1ccc(F)cc1 22.5%
CC1CCN(C(=O)c2ccc(CSc3ccc(Cl)cc3)cc2)CC1 50.5%
S=C(NCC1CCCO1)N1CCN(c2ccc(Cl)c(Cl)c2)CC1 (configuration not stated) 21%
Cc1ccc(F)cc1NC(=O)Cc1nn(C)c(=O)c2ccccc12 34.5%
Cn1c(CN2CCOCC2)nc2cc(NC(=O)c3ccc(Cl)cc3)ccc21 20%
O=C(CSCc1ccc(Cl)cc1)N1CCN(Cc2ccc3c(c2)OCO3)CC1 20%
O=C(Nc1cccc(S(=O)(=O)Nc2ccc(Cl)cc2)c1)c1ccc2c(c1)OCCO2 19%
CC(C)(C)C(=O)/C(C#N)=C/c1ccc(O)cc1 23%
O=C(NCCc1ccc2c(c1)OCCO2)c1cc2ccccc2o1 21%
Cc1cccc(-n2c(SCC(N)=O)nc3c(c2=O)C2(CCCCC2)Cc2ccccc2-3)c1 22%
Fc1ccc2[nH]c3c(N4CCSCC4)ncnc3c2c1 41.5%
N#CC1=C(SCc2ccccc2)NC(=O)C(C#N)C12CCCC2 (configuration not stated) 17.5%
CCOC(=O)C1CCN(c2ncnc3c2oc2ccc(Br)cc23)CC1 28%
CC(=O)c1cc(CN2CCC(C(=O)Nc3cccc(-c4cscn4)c3)CC2)cs1 21.5%
COC(=O)c1ccc(NC(=O)c2ccccc2NS(=O)(=O)c2ccccc2)cc1 29.5%

inhibition, inactive:
O=C(COC(=O)CCc1c[nH]c(=O)[nH]1)Nc1ccccc1Cl
CCC(=O)Nc1ccc2nc(C)n(Cc3ccccc3Cl)c(=O)c2c1
Cn1c(CCN2CCCCCC2)nc2cc(NC(=O)Nc3ccccc3)ccc21
Cc1ccccc1-n1nnnc1SCCCC(=O)c1ccc(F)cc1
Cc1ccc(-c2csc(-c3c[nH]c4ccccc34)n2)cc1
O=C1NC(=O)C2C1C(c1ccc([N+](=O)[O-])cc1)=NN2Cc1ccccc1 (configuration not stated)
Cc1ccc(-c2noc(CSc3nnnn3-c3ccccc3)n2)cc1
CCCCCc1ccc(-c2ccc(C(=O)O)cc2)nc1
N#Cc1nc(N)nc(N(c2ccccc2)c2ccccc2)n1
Cn1c(=O)n(C)c2cc(S(=O)(=O)N3CCCc4ccccc43)ccc21
Cc1cccc(N=Nc2c(O)[nH]c3ccc(F)cc23)c1
CCCC(=O)Nc1ccccc1N1CCN(C(=O)c2ccccc2)CC1
O=c1cc(C(F)(F)F)[nH]c(=O)n1C1CCCCC1
Cc1nc(SCC(=O)N2CCc3ccccc3C2)c2c(C)c(C)sc2n1
COc1ccc(OCC(=O)NCCc2ccc(S(N)(=O)=O)cc2)cc1
O=C(CN1CCN(C(=S)NC2CCCC2)CC1)Nc1ccc(Oc2ccccc2)cc1
CSc1nnc2c(n1)OC(c1ccsc1)N(C(C)=O)c1ccccc1-2 (configuration not stated)
Cc1ccc(N)cc1-n1c(C)ccc1C
Cc1ccc(N2C(=O)S/C(=C/c3cn(C)c4ccccc34)C2=O)cc1
CN(C)c1cc[n+](Cc2ccccc2)cc1
CSc1cccc(NC(=S)N(C(C)C)C(C)c2ccccn2)c1 (configuration not stated)
COc1ccc(CCC(=O)c2ccc(OC)cc2)cc1
Cc1ccc(-n2[nH]c(C)c(/C=N/N3C(=O)c4cccc5cccc(c45)C3=O)c2=O)cc1
Cc1ccc(C(=O)O)cc1-c1ccc(/C=C2\SC(=O)N(CC(=O)Nc3ccc4c(c3)OCO4)C2=O)o1
COc1ccc(Cl)cc1NC(=O)CCS(=O)(=O)c1cc2c(cc1C)NC(=O)CO2
Cc1cc(C)cc(NS(=O)(=O)c2ccc(Oc3ncc(C(F)(F)F)cc3Cl)cc2)c1
O=C(O)c1ccc(NC(=O)C2CCCCC2)cc1
O=C(N/N=C/c1cc(Cl)cc([N+](=O)[O-])c1O)C(O)(c1ccccc1)c1ccccc1
Cc1noc(C)c1COC(=O)c1cc2ccccc2cc1O
S=C(NCc1cccs1)Nc1ccc(Cl)cc1
O=C1c2ccccc2C(Nc2ccc3c(c2)OCCO3)N1Cc1ccco1 (configuration not stated)
c1ccc(-c2nnc(SCc3nc4ccccc4[nH]3)o2)cc1
Cc1ccc2c(c1)N(CC(=O)N1CCCc3ccccc31)C(=O)C(C)O2 (configuration not stated)
CCOC(=O)N1CC=C2C(C#N)=C(N)C(C#N)(C#N)[C@H](c3cccs3)[C@H]2C1
CCOC(=O)c1cccc(NC(=O)CCn2nnc3ccccc32)c1
O=S1(=O)CCN(Cc2ccccc2Cl)CC1
CCOC(=O)N1CCN(C(=O)c2ccc3c(c2)N(Cc2ccc(C)cc2)CCS3)CC1
Cc1ccc(C)c(N2CCN(C(=O)CCCCn3c(=O)[nH]c4ccccc4c3=O)CC2)c1
COc1ccc(-n2c(C)cc(C(=O)CSc3nnc(-c4cccs4)o3)c2C)cc1
COc1ccc(CNc2nnnn2C)cc1
CCOC(=O)C(Sc1ncc(C#N)c(N)n1)C(C)C (configuration not stated)
CCCCn1ccnc1C(=O)c1cccc(S(=O)(=O)N2c3ccccc3CC2C)c1 (configuration not stated)
Cc1ccc(C)c(N2CCN(S(=O)(=O)c3ccc4c(c3)oc(=O)n4C)CC2)c1
O=C(COc1ccccc1)NCc1ccc2c(c1)OCO2
COc1ccc(-c2nc(CCNC(=O)c3ccc(Br)o3)cs2)cc1
CN(Cc1cccnc1)C(=O)c1cc(COc2ccc3ncccc3c2)on1
CN1c2ccc(C=O)c3c(C=O)ccc(c23)N(C)C1(C)C
CC(NC(=O)c1ccco1)C(=O)Nc1nc(-c2ccccn2)cs1 (configuration not stated)
CC(C)CNC(=S)NNC(=O)c1nn(C)cc1Cl
Cc1nc(CNS(=O)(=O)c2ccc(Oc3ccccc3)cc2)cs1
COc1ccc(CN(C)C(=O)CC(c2ccccc2)c2ccccc2)cc1
CCOC(=O)C1=C(CN2CCc3ccccc32)NC(=O)NC1c1cccc([N+](=O)[O-])c1 (configuration not stated)
CCCCNC(=O)CSc1nc2n[nH]c(C)c2c(=N)n1-c1cccc(Cl)c1C
CC1=NN(c2cccc(Cl)c2)C(=O)C12CC(C)=C(C)CS2 (configuration not stated)
CCn1nccc1C(=O)Nc1ccc(S(=O)(=O)NC23CC4CC(CC(C4)C2)C3)cc1
O=C(NC(=S)Nc1ccccc1C(=O)O)c1ccc(-c2ccc(Br)cc2)o1
C=C(C)Cn1c(C)cc(C)c(S(=O)(=O)c2ccccc2C)c1=O
Fc1ccc(CSc2nnc(-c3cc4c(s3)-c3ccccc3CC4)o2)cc1
N#Cc1nc(COc2ccc(-c3ccccc3)cc2)oc1NCc1cccnc1
O=C(Nc1nc(-c2ccc3c(c2)OCO3)cs1)c1ccncc1
